Screening results as filed in PubChem BioAssay.
rCAG binder: r(CAG) repeat RNA binding | TO-PRO-1 dye displacement fluorescence | 1.3% of 370,000 active | inhibition, % at 3 µM;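 active = inhibition above the plate cutoff, the mean of all test compounds on that plate plus 3 SD, cut at about 35% in these data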;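 also: higher means more dye released from RNA so lower well fluorescence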
MBD2 inh: inhibitors of human MBD2 binding to methylated oligonucleotide; inhibition, % at 4.4 µM; TR-FRET; Q9UBB5; 0.31% of 370,000 active; AID 686964; in the data active = inhibition above about 13%
Target sequence (Q9UBB5 whole entry, looked up): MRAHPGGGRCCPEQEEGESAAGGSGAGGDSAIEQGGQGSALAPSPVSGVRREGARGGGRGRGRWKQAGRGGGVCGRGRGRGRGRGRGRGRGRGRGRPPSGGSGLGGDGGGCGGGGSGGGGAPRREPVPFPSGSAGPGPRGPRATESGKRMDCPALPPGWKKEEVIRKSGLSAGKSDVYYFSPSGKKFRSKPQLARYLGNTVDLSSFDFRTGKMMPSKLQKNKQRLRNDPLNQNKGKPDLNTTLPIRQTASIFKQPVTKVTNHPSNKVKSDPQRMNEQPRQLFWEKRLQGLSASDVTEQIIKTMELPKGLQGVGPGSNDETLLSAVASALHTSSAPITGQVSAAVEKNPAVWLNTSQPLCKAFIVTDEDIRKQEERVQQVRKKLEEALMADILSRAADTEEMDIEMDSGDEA
PG9 binder: PG9 antibody binding by small molecule. TR-FRET gp120-PG9 antibody binding. inhibition, % at 6.7 µM. 0.43% of 360,000 active. AID 624416; in the data active = inhibition above about 8.5%
DNMT1 block: DNMT1 (human) enzyme inhibition | DNMT1 molecular beacon, Hinp1I cleavage, fluorescence | 0.83% of 360,000 active | inhibition (reported as % activation of signal), % at 10 µM; in the data active = inhibition above about 50%
LEDGF integ inh: blocks HIV-1 LEDGF/p75-dependent DNA integration | AID 743269 | TR-FRET IN-LEDGF/p75 DNA integration, Eu/Cy5 | 0.64% of 370,000 active | inhibition, % at 3.7 µM;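 active = inhibition above the screen-wide mean plus 3 SD, cut at about 13% in these data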;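 also: signal is the Cy5 over europium emission ratio at 671 and 618 nm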
UHRF1 binding: UHRF1 methyl-DNA binding inhibition; Q96T88; UHRF1 binding to methylated oligo, TR-FRET; inhibition, % at 4.4 µM; 0.75% of 370,000 active; AID 687016; in the data active = inhibition above about 21%;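 also: UHRF1 SRA domain binding a hemimethylated CpG hairpin DNA probe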
Large screens that a line does not name were inactive. Sampled rows, rich in hits. Any-hit rate of the full collection: about 3.5%.

CCOC(=O)c1c(C)[nH]c(C)c1S(=O)(=O)NCCN1CCN(c2cc(Cl)ccc2C)CC1	UHRF1 binding 58
O=S1(=O)c2ccc(Br)cc2OC[C@@H](Cc2ccccc2)N1Cc1cn(Cc2ccc(Cl)cc2)nn1	none (no result: PG9 binder, DNMT1 block)
O=c1[nH][nH]c2c(N=Cc3ccccc3O)ccc(F)c12	DNMT1 block 118 (no result: rCAG binder, MBD2 inh, PG9 binder, LEDGF integ inh, UHRF1 binding)
COc1ccccc1OCCC(=O)Nc1cccc(S(=O)(=O)N2CCOCC2)c1	none
CCOC(=O)C1=CN(Cc2cccc(F)c2)S(=O)(=O)N(CC)C1c1ccc(Br)cc1F (stereo not given)	UHRF1 binding 21.2
O=C(CCn1c(=O)oc2ccccc21)NCc1ccc2c(c1)OCO2	none
CCn1c(SCC(=O)N2CCCc3ccccc32)nnc1-c1cccs1	UHRF1 binding 21
CN1CCN(c2ccc(CNC(=O)c3ccc(-c4cnn(C)c4)c4ccoc34)cc2)CC1	none
C=CCn1c(SCC(=O)NCC2CCCO2)nc2scc(-c3ccco3)c2c1=O (stereo not given)	none
O=C(O)c1cccc(S(=O)(=O)N(Cc2ccccc2)c2ccccc2)c1	none
CC(C)OC(=O)CSc1nc2ccccc2s1	UHRF1 binding 23
COc1ccc(C(=O)/C=C/c2ccc(O)cc2)c(O)c1CC=C(C)C	rCAG binder 53
CCN(Cc1ccccc1)S(=O)(=O)c1c(C)n(C)c(=O)n(C)c1=O	none
COc1ccc2[nH]c3c(c2c1)CCNC3=O	none
Cc1ccc(NC(=O)COC(=O)c2ccc(CN3CCCC3=O)cc2)c(Cl)c1	none
COC(=O)[C@]1(CNC(=O)C(C)(C)C)CC(=O)N(Cc2ccc(Cl)cc2)[C@@H]1c1ccc(OC)cc1	UHRF1 binding 45 (no result: PG9 binder, DNMT1 block)
COc1ccc(Cc2nnc(SCC(=O)NC3CCCC3)o2)cc1	UHRF1 binding 44.8
CN(C)S(=O)(=O)n1cc(/C=C(\NC(=O)c2ccccc2F)C(=O)N2CCCCC2)c2ccccc21	UHRF1 binding 24
COc1ccc(-c2ncn(CCc3ccccc3OC)c2CC(C)C)cc1	none (no result: DNMT1 block)
CC(C)c1nnc(NC(=O)c2ccc3c(c2)OCO3)s1	none
Cc1cc(C)nc(NCC(O)CNc2ccccc2Cl)n1 (stereo not given)	UHRF1 binding 23
CCc1c(-c2ccccc2F)ncn1Cc1cccc(-c2ccccc2)c1	none (no result: DNMT1 block)
COc1ccc(OC)c2sc(NC(=O)C3CC3)nc12	none
N#Cc1cn(CC(=O)NCC2CCCO2)c2ccccc12 (stereo not given)	UHRF1 binding 23
C/C(=N/NC(=O)c1sc(NS(=O)(=O)c2ccc(C)cc2)nc1C)c1sc(N)nc1C	rCAG binder 48
COc1ccc(C(O)c2ncc(-c3ccccc3OC)[nH]2)cc1F (stereo not given)	none
Cc1cc(C)c(-c2c(O)c3cccnc3n(C)c2=O)c(C)c1	UHRF1 binding 29
COC(=O)[C@H]1C[C@@]2(O)CN(S(=O)(=O)c3ccc(C)cc3)C[C@@]2(OC(=O)NC2CCCC2)C[C@H]1C(=O)OC	UHRF1 binding 24
COc1ccccc1C(=O)Nc1ccc2c(c1)nc1n2CCN(C2CCCCC2)C1	DNMT1 block 60
CCc1nc2ccc(C(=O)Nc3cc(-c4ccccc4)ccc3OC)cn2c1N(C)C(=O)c1cccc(OC)c1	none
CCNc1ccc([N+](=O)[O-])cc1	UHRF1 binding 41.3
CCN1/C(=C/C=C/c2sc3ccccc3[n+]2CC)Sc2ccccc21	none (no result: rCAG binder, MBD2 inh, PG9 binder, LEDGF integ inh, UHRF1 binding)
CCOC(=O)N1CCC(NC(=O)c2cc(C(=O)NCc3ccc(F)cc3)ccc2CO)CC1	UHRF1 binding 23
CC[C@]12c3[nH]c4ccc(Cl)cc4c3CCN1C(=O)[C@@H](CC(=O)NCCc1ccccn1)C[C@@H]2C(=O)N1CCN(C(=O)C2CC2)CC1	none
CCOC(=O)c1c(C)oc2c1c(C=NCc1ccccn1)c(O)c1ccccc12	LEDGF integ inh 16.5
O=C1CC2(CCN(C(=O)c3ccc(F)cc3)CC2)Oc2ccccc21	LEDGF integ inh 40.1
CCN1/C(=C/C=C/C=C/C=C/c2sc3ccccc3[n+]2CC)Sc2ccccc21	DNMT1 block 81
CCn1c(C)c(C(=O)O)c2cc(OC)c3ccccc3c21	none
CC1=C(C(=O)N(C)C)CC(CC(=O)NCCc2ccccn2)C(=O)N1Cc1ccc(C(C)(C)C)cc1 (stereo not given)	UHRF1 binding 20.9
CC(/C=C1\SC(=S)N(NC(=O)c2ccc(C)cc2)C1=O)=C\c1ccccc1	none (no result: rCAG binder, MBD2 inh, PG9 binder, LEDGF integ inh, UHRF1 binding)
